# Changes are numbered by the printed parent chain.
# Columns and labels:
# Assay in all cases: yeast three-hybrid, YBZ-1, SC-Leu-His + 0.5 mM 3-AT, 4 days
# Details in all cases: tags: N-Gal4 AD-HA kept; label: inside an RPR1-promoter hybrid RNA with tandem MS2 sites; ssRNA
# PUM1 PUF domain R5-MRD = PUM1 PUF domain R5-MRD (Homo sapiens, UniProt Q14671 828-1176, C1007M;Q1011D)
# Procedure, shortened: (§1)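 A centromeric plasmid in strain YBZ-1 co-expressed Pumilio-1 PUF domain libraries, randomized at the three base-contacting residues of each repeat, with matching RNA elements; the strain carries a LexA–MS2 coat fusion and a HIS3 reporter. After four days on SC-Leu (input) or SC-Leu-His + 0.5 mM 3-AT (selection), the repeat regions were PCR-amplified and Illumina-sequenced. The interaction score is the log change in variant frequency from input to selection, using log2 and a pseudocount of 1 where absent.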
# PUM1 PUF domain R5-RRA = PUM1 PUF domain R5-RRA (Homo sapiens, UniProt Q14671 828-1176, C1007R;Q1011A)
# Procedure, shortened: as §1
# PUM1 PUF domain R5-LFS = PUM1 PUF domain R5-LFS (Homo sapiens, UniProt Q14671 828-1176, C1007L;R1008F;Q1011S)
# Procedure, shortened: as §1
# PUM1 PUF domain R6-SYR = molecular target: T1, PUM1 PUF domain R6-SYR (Homo sapiens, UniProt Q14671 828-1176, N1043S;Q1047R)
# T1 sequence: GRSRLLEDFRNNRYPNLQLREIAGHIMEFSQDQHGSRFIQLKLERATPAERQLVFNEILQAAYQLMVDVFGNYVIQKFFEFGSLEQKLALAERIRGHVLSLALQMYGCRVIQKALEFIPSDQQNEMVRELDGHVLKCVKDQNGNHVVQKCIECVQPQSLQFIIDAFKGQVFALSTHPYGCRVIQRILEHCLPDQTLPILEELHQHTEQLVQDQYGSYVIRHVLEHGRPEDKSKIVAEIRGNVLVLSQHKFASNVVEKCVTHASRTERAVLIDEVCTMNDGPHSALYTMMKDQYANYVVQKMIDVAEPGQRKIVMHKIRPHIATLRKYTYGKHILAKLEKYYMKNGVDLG
# Procedure, shortened: as §1
# PUM1 PUF domain R5-LYL = PUM1 PUF domain R5-LYL (Homo sapiens, UniProt Q14671 828-1176, C1007L;R1008Y;Q1011L)
# Procedure, shortened: as §1
# PUM1 PUF domain R6-YRI = molecular target: T2, PUM1 PUF domain R6-YRI (Homo sapiens, UniProt Q14671 828-1176, N1043Y;Y1044R;Q1047I)
# T2 sequence: T1 sequence with S216Y, Y217R, R220I
# Procedure, shortened: as §1
# PUM1 PUF domain R6-KWG = molecular target: T3, PUM1 PUF domain R6-KWG (Homo sapiens, UniProt Q14671 828-1176, N1043K;Y1044W;Q1047G)
# T3 sequence: T1 sequence with S216K, Y217W, R220G
# Procedure, shortened: as §1
# PUM1 PUF domain R1-RFC = PUM1 PUF domain R1-RFC (Homo sapiens, UniProt Q14671 828-1176, S863R;R864F;Q867C)
# Procedure, shortened: as §1
# PUM1 PUF domain R5-TGR = PUM1 PUF domain R5-TGR (Homo sapiens, UniProt Q14671 828-1176, C1007T;R1008G;Q1011R)
# Procedure, shortened: as §1
# PUM1 PUF domain R1-KWC = PUM1 PUF domain R1-KWC (Homo sapiens, UniProt Q14671 828-1176, S863K;R864W;Q867C)
# Procedure, shortened: as §1
sequence,measurement,setting,value
GGCUAGAACUAGUGGAUCCCCCGGCGCCCGGCGGCUCGAGCCCGGGUAAGUGUAAAUAGUCUGCAUGCCGCCGGGCGCCAUGCCUGCAGGUCGACUCUAGAAAACAUG,binding signal,PUM1 PUF domain R5-MRD,2.65 log2 enrichment (interaction score)
same,binding signal,PUM1 PUF domain R5-RRA,1.06 log2 enrichment (interaction score)
same,binding signal,PUM1 PUF domain R5-LFS,2.29 log2 enrichment (interaction score)
same,binding signal,PUM1 PUF domain R6-SYR,6.46 log2 enrichment (interaction score)
same,binding signal,PUM1 PUF domain R5-LYL,2.85 log2 enrichment (interaction score)
GGCUAGAACUAGUGGAUCCCCCGGCGCCCGGCGGCUCGAGCCCGGGUAAGUGUUAAUAGUCUGCAUGCCGCCGGGCGCCAUGCCUGCAGGUCGACUCUAGAAAACAUG,binding signal,PUM1 PUF domain R5-MRD,2.48 log2 enrichment (interaction score)
same,binding signal,PUM1 PUF domain R5-LFS,1.78 log2 enrichment (interaction score)
GGCUAGAACUAGUGGAUCCCCCGGCGCCCGGCGGCUCGAGCCCGGGUAAGUGAAAAUAGUCUGCAUGCCGCCGGGCGCCAUGCCUGCAGGUCGACUCUAGAAAACAUG,binding signal,PUM1 PUF domain R6-YRI,3.61 log2 enrichment (interaction score)
same,binding signal,PUM1 PUF domain R6-KWG,5.8 log2 enrichment (interaction score)
GGCUAGAACUAGUGGAUCCCCCGGCGCCCGGCGGCUCGAGCCCGGGUAAGUGUAAAUCGUCUGCAUGCCGCCGGGCGCCAUGCCUGCAGGUCGACUCUAGAAAACAUG,binding signal,PUM1 PUF domain R1-RFC,3.46 log2 enrichment (interaction score)
GGCUAGAACUAGUGGAUCCCCCGGCGCCCGGCGGCUCGAGCCCGGGUAAGUGCAAAUAGUCUGCAUGCCGCCGGGCGCCAUGCCUGCAGGUCGACUCUAGAAAACAUG,binding signal,PUM1 PUF domain R6-SYR,6.87 log2 enrichment (interaction score)
GGCUAGAACUAGUGGAUCCCCCGGCGCCCGGCGGCUCGAGCCCGGGUAAGUGUCAAUAGUCUGCAUGCCGCCGGGCGCCAUGCCUGCAGGUCGACUCUAGAAAACAUG,binding signal,PUM1 PUF domain R5-TGR,5.8 log2 enrichment (interaction score)
same,binding signal,PUM1 PUF domain R5-RRA,4.67 log2 enrichment (interaction score)
GGCUAGAACUAGUGGAUCCCCCGGCGCCCGGCGGCUCGAGCCCGGGUAAGUGUAAAUUGUCUGCAUGCCGCCGGGCGCCAUGCCUGCAGGUCGACUCUAGAAAACAUG,binding signal,PUM1 PUF domain R1-KWC,3.86 log2 enrichment (interaction score)
GGCUAGAACUAGUGGAUCCCCCGGCGCCCGGCGGCUCGAGCCCGGGUAAGUGUGAAUAGUCUGCAUGCCGCCGGGCGCCAUGCCUGCAGGUCGACUCUAGAAAACAUG,binding signal,PUM1 PUF domain R5-RRA,1.09 log2 enrichment (interaction score)
same,binding signal,PUM1 PUF domain R5-LFS,1.48 log2 enrichment (interaction score)

# From PMC8384837, “Expanding the binding specificity for RNA recognition by a PUF domain”
